Test results published in PubChem BioAssay AID1259423 (Fisher Drug Discovery Resource Center, 2018).
Several values for one entry are separate records, joined by “and”; a condition that tells them apart may be missing. Equal values may be shown once. Out of some 270,000 compounds screened, about 410 (0.15%) were called active. Cut-off read from the data, not from the text of the source: active = activation above about 40%; inactive = the rest, inconclusive results apart. Many of the other results were omitted from the sample, so actives are more common in it than they were. Some compounds were tested as several samples or in several runs, with calls that do not always agree.

Tested on: Aedes aegypti neuropeptide Y-like receptor 7 (NPYLR7)
Assay: agonists of mosquito NPYLR7 receptor, primary screen, cell-based, Aedes aegypti, calcium fluorescence, mosquito biting behavior (AID 1259423);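 note: 0% = vehicle and 100% = reference agonist at the receptor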
Conditions: HEK293T NPYLR7/Galpha15, GCaMP6s calcium fluorescence, at 10 µM, stronger effect = higher value
[1] = measured here: Max-Min RFU normalised activation

SMILES	activation	activation [1]
CCN1CCN(CC(O)COc2ccc(CN3CCc4ccccc4C3)cc2OC)CC1 (configuration not stated)	3.88% (inactive)	3.04%
O=C(Cc1cnn(-c2ccccc2)n1)N1CCCCCCC1	10.9% (inactive)	7.94%
O=C(O)c1[nH]ncc1CN1CCc2onc(-c3ccc(C(F)(F)F)cc3)c2C1	78.5% (active)	41.2%
CCOC(=O)c1ccc2c(c1)nc(SCc1cccc(C(=O)OC)c1)n2Cc1cccc(F)c1	-6.01% (inactive)	-4.5%
CN(Cc1cc(-c2ccncc2)no1)Cc1cn[nH]c1-c1cccc(F)c1	1.92% (inactive)	4.35%
CC1(C)SC2C(NC(=O)COc3ccccc3)C(=O)N2C1C(=O)O (configuration not stated)	-1.02% (inactive)	-6.97%
CC1CCN(C(=O)C(C)Nc2ccc3c(c2)OCO3)CC1 (configuration not stated)	3.12% (inactive)	1.09%
CC(C)OCCCNC(=O)c1ccc(-c2cccc(C(F)(F)F)c2)s1	-2.79% (inactive)	5.92%
COC(=O)C1=C(NC(=O)CSCc2ccccc2)CCS1	-1% (inactive)	-1.58%
OCc1ccc(CN2CCC(Oc3ccc(Cl)cc3)CC2)o1	2.49% (inactive)	0.105%
CCOc1ccc(N2CC(NC(=O)Nc3ncccc3C)CC2=O)cc1 (configuration not stated)	2.56% (inactive)	-0.89%
O=C(NCCCNC(=O)[C@H]1CCCN1C(=O)COc1ccc(Cl)cc1)c1ccc(F)cc1	-0.263% (inactive)	6.73%
COC(=O)Cn1cc(C=C(C#N)C(=O)NCCc2c[nH]c3ccccc23)c2ccccc21	1.04% (inactive)	1.01%
COc1cc(/C=C2/C(=O)N(c3ccc(Cl)c(Cl)c3)N=C2C)cc(Br)c1O	-1.16% (inactive)	5.59%
CN(Cc1ncc[nH]1)C1CCN(c2ccc3c(c2)OCO3)CC1	-10.3% (inactive)	-10.5%
C=CCN(Cc1csc(COc2ccc(C)c(C)c2)n1)C(=O)c1cccc(OC)c1	-4.71% (inactive)	3.47%
Cc1cc2nc3c(=O)[nH]c(=O)nc-3n(C[C@H](O)[C@H](O)[C@H](O)CO)c2cc1C	71.4% (active)	64.2%
O=C1OCCN1Cc1nc(CCc2ccccc2)nn1-c1ccccn1	-2.22% (inactive)	-8.03%
Clc1ccc(-c2noc3c2CN(CCn2cc(Cl)cn2)CC3)cc1	74.9% (active)	54.3%
c1ccc(Nc2nc(-c3ccco3)nc3ccccc23)cc1	-1.91% (inactive)	4.58%
COCc1c(Br)c(C)nc(OCC(=O)N/N=C\c2cc(Br)c(OCc3ccc(Cl)cc3)c(OC)c2)c1C#N	25.2% (inactive)	27.7%

SMILES	activation	activation [1]
Cc1ccc(CN(Cc2ccc(F)cc2)C(=O)CNCCN2CCOCC2)s1	56.1% (active)	58%
CCOc1cc(/C=C(\C#N)c2nc3ncc(Br)cc3[nH]2)ccc1O	90.2% (active)	69.1%
COc1ccc(C=C2SC(=S)NC2=O)cc1OC	1.47% (inactive)	3.32%
N#C/C(=C/c1cn(-c2ccccc2)nc1-c1ccco1)c1nc2ccccc2c(=O)[nH]1	11.8% (inactive)	10.5%
CSc1[s+]sc2c1-c1ccc(C)cc1NC2(C)C	-1.46% (inactive)	5.63%
CC1CN(c2ccc(/C=C(\C#N)c3nc4ccccc4[nH]3)o2)CC(C)O1 (configuration not stated)	81.4% (active)	110%
c1csc(-c2nc(CSc3nnc(-c4cccs4)n3C3CC3)co2)c1	-0.388% (inactive)	7.96%
Cc1nn(C)cc1N1C(=O)c2cccc3c([N+](=O)[O-])ccc(c23)C1=O	-4.56% (inactive)	-14.9%
COc1ccc(CC(=O)N(Cc2nc3cc(Cl)ccc3o2)C2CCCC2)cc1OC	4.51% (inactive)	-5.03%
CN(C)CC1(O)CCCN(C(=O)c2ccc(N3CCCC3=O)cc2)C1 (configuration not stated)	-3.42% (inactive)	-7.14%
CC1CNC(=O)CCN1Cc1ccc2cccc(Cl)c2n1 (configuration not stated)	8.75% (inactive)	6.16%
CCCCNc1ncnc2sc3c(c12)CCC(C)C3 (configuration not stated)	1.78% (inactive)	2.41%
CCCCCCCC(=O)Nc1c(-c2ccc(Cl)cc2)nc2cc(C)ccn12	-5.12% (inactive)	1.14%
COc1ccc(CN(CC(O)COCC(C)C)CC2CCCO2)cc1OC (configuration not stated)	1.65% (inactive)	13.2%
CC(C)c1ccc(C2CC(c3ccccc3)=Nc3ncnn32)cc1 (configuration not stated)	4.24% (inactive)	2.65%
O=C(Nc1nc2c(s1)CCC2)c1cnn(Cc2ccccc2)c1	-0.747% (inactive)	-2.1%
COc1ccc(N2C(=O)/C(=C\c3ccc(N(C)C)cc3)SC2=S)cc1	-3.18% (inactive)	-7.36%
Cc1cccc(C(=O)O/N=C\c2ccc(Br)cc2)c1	0.973% (inactive)	3.02%
CON(C)C(=O)c1cccc(CN2CCS(=O)(=O)CC2)c1	7.7% (inactive)	4.38%
CCOC(=O)Cc1csc(=Nc2ccc(OC)cc2)n1CCO	-15.9% (inactive)	-20.5%
Fc1ccc(-c2cnc(NCCc3ccccn3)cn2)cc1Cl	-2.76% (inactive)	-5.38%

SMILES	activation	activation [1]
COCCN(Cc1cc(NC(=O)c2cccc(F)c2)ccc1N(C)C)C(=O)NC(C)(C)C	-2.37% (inactive)	-0.561%
CN(c1ccccc1)c1nnc(C(O)c2cc(F)c(F)c(F)c2)s1 (configuration not stated)	0.561% (inactive)	-0.28%
COc1ccc(NC(=O)C(C)SCc2cccc(C(F)(F)F)c2)cc1 (configuration not stated)	-0.635% (inactive)	-2.01%
O=C(O)CCC(=O)Nc1nc2c(s1)CCCC2	1.28% (inactive)	-0.361%
Cc1c(NC(=O)C(C)(C)c2ccccc2)cccc1C(=O)N1CCOCC1	2.93% (inactive)	1.78%
O=S(=O)(Cc1ccc(F)cc1)NCc1ccccc1OC(F)F	1.17% (inactive)	1.23%
Cn1cc(NC(=O)Nc2cccc(N3CCCCCC3)c2)cn1	8.13% (inactive)	3.07%
COc1ccc(C(=O)C=Cc2cc(Br)c(O)c(OC)c2)cc1F	172% (active)	160%
CC(Oc1ccccc1)C(=O)N[C@@H]1C(=O)N2[C@@H]1SC(C)(C)[C@@H]2C(=O)O (some centres not stated)	-1.06% (inactive) and 61.5% (active)	-1.47% and 49.3%
COc1cc2c(cc1OC)C(c1ccccc1)N(C(=O)c1cc3c(s1)-c1ccccc1OC3)CC2 (configuration not stated)	-0.991% (inactive)	6.66%
COc1ccc(-n2nnc3c(N4CCN(C(=O)c5ccc(Br)o5)CC4)ncnc32)cc1	-8.62% (inactive)	-14.8%
Oc1ccc(-c2onc3ccc(Cl)cc23)cc1	112% (active)	227%
CC(=O)c1ccc(C(=O)Nc2sc3c(c2-c2nc4ccccc4s2)CCN(C)C3)cc1	12.4% (inactive)	11.3%
O=C1NC(c2ccc(Cl)cc2)C(C(=O)c2ccccc2)C(O)(C(F)(F)F)N1 (configuration not stated)	-3.23% (inactive)	-4.42%
CC(=O)N[C@H]1C[C@@H](c2c(C)nc3sccn23)O[C@@H](C2CCCCC2)C1	19.4% (inactive)	3.2%
COc1cc2c(cc1O)[C@@H](Cc1ccc(O)cc1)[N+](C)(C)CC2	5.5% (inactive)	-4.18%
CCCCNC(=O)c1c(C)c(C(=O)OCC)n(C)c1C	-1.79% (inactive)	26.8%
Fc1ccc(N2CCC(N3CCCC(Nc4ccccc4)C3)CC2)cc1 (configuration not stated)	-4.09% (inactive) and -0.074% (inactive)	-9.41% and 0.61%
N#Cc1cc2cc(Cl)cc(Cl)c2oc1=O	189% (active)	162%
CC(C)CNC(=O)c1ccc2c(=O)n(Cc3ccccc3)c3nn(CC(N)=O)c(=O)n3c2c1	2.33% (inactive)	-0.424%
O=c1oc2c(Cl)cc(Cl)cc2cc1-c1nnc(Nc2ccccc2F)s1	3.96% (inactive)	1.58%

SMILES	activation	activation [1]
CCOC(=O)OC(C)OC(=O)C1N2C(=O)C(NC(=O)[C@H](N)c3ccccc3)C2SC1(C)C (some centres not stated)	-11.5% (inactive)	-16.7%
CCOC(=O)C(C)Sc1ccc(NC(=O)C(C)C)nn1 (configuration not stated)	0.376% (inactive)	-0.597%
Cc1ccc(Cl)cc1NC(=O)CN1C(=O)c2ccc([N+](=O)[O-])cc2C1=O	-3.83% (inactive)	-10.3%
Cc1c(CN2CCn3cncc3C2)c(=O)n(-c2ccccc2)n1C	20.8% (inactive)	15.6%
Cc1cc(C)cc(C(O)C(F)(F)F)c1 (configuration not stated)	4.04% (inactive) and 3.71% (inactive)	3.27% and 11.4%
CCCN(C(=O)Cn1nc(C)c2ccccc2c1=O)[C@@H]1CCCC[C@H]1O	0.206% (inactive)	-0.142%
Cc1nc2ccccc2c(=O)n1N=Cc1ccc(OCc2ccccc2)cc1	-6.32% (inactive)	-12.4%
C/C=C\COC1CCCN(C(=O)COc2ccc(Cl)cc2)C1 (configuration not stated)	-4.16% (inactive)	-5.2%
O=C(NC1Cc2ccccc2C1)c1ccc(-c2cc(-c3cccc(C(F)(F)F)c3)n[nH]2)cc1	25.1% (inactive)	16.8%
O=C(Nc1ccc(N2CCC(Cc3ccccc3)CC2)c(C(=O)NCc2ccc(F)cc2)c1)c1cccc([N+](=O)[O-])c1	-3.24% (inactive)	7.02%
Cc1ccc(C2(c3noc(CN(C)Cc4ccc5ccccc5n4)n3)CCCC2)cc1	32.2% (inactive) and 4.89% (inactive)	24.1% and 13.2%
CC1CN(C(=O)NCC(C)N(C)c2ccccc2)CC(C)O1 (configuration not stated)	4.84% (inactive)	1.94%
O=P1(Nc2cc(C(F)(F)F)ccc2Cl)C=C(c2ccccc2)OC(c2ccccc2)=C1	52.5% (active)	88.3%
CCOc1ccc(NC(=O)CSc2nc3c(c(=O)n2CCOC)SC(C)C3)cc1 (configuration not stated)	3.32% (inactive)	0.972%
O=C(Nc1cc(F)c(N2CCCC2)c(F)c1)C1Cc2ccccc2O1 (configuration not stated)	2.58% (inactive)	0.532%
CC(C)N(CC1CCC(=O)N1)C(=O)c1cc(Cl)c[nH]c1=O (configuration not stated)	-1.21% (inactive)	-6.03%
COc1c(C=NNC(=O)c2cc(Br)ccc2O)sc2ccccc12	-6.22% (inactive)	-11.5%
Cc1c(-c2ccccc2)c(=O)oc2c3c(ccc12)OCN(Cc1cccnc1)C3	-8.96% (inactive)	-15.9%
